Laboratory results reported in paper PMC7819943, “Rice protein-binding microarrays: a tool to detect cis-acting elements near promoter regions in rice”.
The full ranking holds about 68,000 sequences; the median of “fluorescence intensity (a.u.)” is about 9,100, and the highest 2% start at about 16,000. Only a selection was taken, and the highest values are over-represented in it overall.

Target: OsWRKY34 (Oryza sativa, UniProt Q0JBA9 1-250)
Test: protein-binding microarray (RPBM); PBS, 2% BSA, 51.3 ng/ul salmon testes DNA, 50 uM zinc acetate, 200 nM TF, 25 C, 1 h; high values mean tight binding
Conditions: protein: recombinant; tags: N-terminal polyhistidine and DsRed monomer fusion (pET32a); label: CyDye5-dUTP incorporated in the synthesized complementary strand; 3' TTTTT single-stranded linker to array surface; dsDNA, one strand shown
In short: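 Transcription factors were made in E. coli BL21-CodonPlus as N-terminal fusions to a polyhistidine tag and DsRed, then purified on Ni–NTA. After primer extension with Cy5-dUTP and blocking with 2% BSA, a custom Agilent array was exposed for 1 h at 25 °C to 200 nM protein in PBS, 2% BSA, salmon testes DNA and 50 µM zinc acetate. Washed arrays were scanned on an Axon 4000B, and the binding signal is per-feature fluorescence intensity in arbitrary units.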

OsWRKY34, sequence (Q0JBA9 entry or part of it): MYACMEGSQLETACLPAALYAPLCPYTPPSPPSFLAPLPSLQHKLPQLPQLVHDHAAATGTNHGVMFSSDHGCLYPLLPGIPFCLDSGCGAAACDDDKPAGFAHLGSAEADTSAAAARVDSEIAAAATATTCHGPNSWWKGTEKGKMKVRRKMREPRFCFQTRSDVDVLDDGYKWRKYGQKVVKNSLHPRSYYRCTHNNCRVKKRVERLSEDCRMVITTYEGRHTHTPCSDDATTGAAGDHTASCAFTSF

| Sequence | binding signal |
| --- | --- |
| TACTCCCTCCGTTTTTTAATAGATGACGCCGTTGACTTTTCGGAGTCACCTAGTGCAG | 16100 fluorescence intensity (a.u.) |
| GAAAAAAATGTAAAAACTGTTGACTTTTAGTCAACGCCATCGGAGTCACCTAGTGCAG | 16400 fluorescence intensity (a.u.) |
| ATGAATTAGGTGTGGTTCTCTTTAATCTGTTATTAGTCATCGGAGTCACCTAGTGCAG | 11000 fluorescence intensity (a.u.) |
| CCTTTCACCCGCCCAAACTCATCCATCCATCGATCGCCCTCGGAGTCACCTAGTGCAG | 8560 fluorescence intensity (a.u.) |
| ACTCCATCAATTTTTCATTATGTCTGTGTTTGTCCTGACTCGGAGTCACCTAGTGCAG | 14900 fluorescence intensity (a.u.) |
| CTCTCCTCCCTATTCTTTTCCTTTCCTCTCCTTTCCTTTCCGGAGTCACCTAGTGCAG | 8870 fluorescence intensity (a.u.) |
| AGTCCGTGCTGCAGATCTGCTCTTTTCTCTTCGTTTAACTCGGAGTCACCTAGTGCAG | 10300 fluorescence intensity (a.u.) |
| GGCTTCCCGTTGCGCGCGCGTCCCATCCTCGCCGGCGCTTCGGAGTCACCTAGTGCAG | 8470 fluorescence intensity (a.u.) |
| TTCGAAATGTTTGACGCCGTTGACTTTTTAGCATATGTTTCGGAGTCACCTAGTGCAG | 13200 fluorescence intensity (a.u.) |
| TCGATTCCGGCGTGCGAATTCCTCCACCTCGCCGCCGCCGCGGAGTCACCTAGTGCAG | 8810 fluorescence intensity (a.u.) |
| TCTCTCTCCTTTTGTTGCTTCCATTTCTCGTTCTTGCACGCGGAGTCACCTAGTGCAG | 10500 fluorescence intensity (a.u.) |
| ACCACTTGGCTTTCTTTCTTTTATCCGGTTAGTTCCGGCGCGGAGTCACCTAGTGCAG | 8090 fluorescence intensity (a.u.) |
| CCATTGTTAGGGTTAAGTCTTATTTCACCACATCGTTTTTCGGAGTCACCTAGTGCAG | 8740 fluorescence intensity (a.u.) |
| TGTGTTGCTCTCTCTTCACTTGGTTGGCGGCGGCGCTGCGCGGAGTCACCTAGTGCAG | 8060 fluorescence intensity (a.u.) |
| TATATGTAAGCTACTTTTGTCCTATACATAAATTACTTTTCGGAGTCACCTAGTGCAG | 8580 fluorescence intensity (a.u.) |
| CGAATGGTCAAACATATGAGAAAAAGTCAACGATGTCATCCGGAGTCACCTAGTGCAG | 13900 fluorescence intensity (a.u.) |
| ACGAACGGTCAAACATGTGCTAAAAAGTCAACGGTGTCAACGGAGTCACCTAGTGCAG | 15900 fluorescence intensity (a.u.) |
| CATCCGACCTCAACTCCTCTGTCCTCTACTACGCATCTCTCGGAGTCACCTAGTGCAG | 14100 fluorescence intensity (a.u.) |
| TGGGAGGAGGGAGGGAGGAGGAGGGCGGAGATAGGTGGTGCGGAGTCACCTAGTGCAG | 11400 fluorescence intensity (a.u.) |
| ACCTTCTTACCCACTCCACCCACTGACAACGTTGGCCACCCGGAGTCACCTAGTGCAG | 9360 fluorescence intensity (a.u.) |
| CGTGGAGAGGATTTGAGTGCCTTTTTTGGAGTTTGAGGGGCGGAGTCACCTAGTGCAG | 9570 fluorescence intensity (a.u.) |
| GCTGGGAGGGAGGAGCGGGAGGCGGCGCGGCGCGTGGAGGCGGAGTCACCTAGTGCAG | 8580 fluorescence intensity (a.u.) |

| Sequence | binding signal |
| --- | --- |
| CCTCTTCGAAGCCGTGAAATCTCAGCCGTCCATCCATGATCGGAGTCACCTAGTGCAG | 9040 fluorescence intensity (a.u.) |
| TATCCGTTCGCGTCCCCGCCCTCGCTTCGCCGCGGCAATGCGGAGTCACCTAGTGCAG | 9720 fluorescence intensity (a.u.) |
| GGAGGAGGTGGCGGCGGAGGGGTTGGTGGTGGAGGTGGTCCGGAGTCACCTAGTGCAG | 20800 fluorescence intensity (a.u.) |
| ACATCAACACACCATCACTCGCACAAAACACACTAATAAACGGAGTCACCTAGTGCAG | 8440 fluorescence intensity (a.u.) |
| GTTTAGTTGATTTCAGGGCCAGTTCTTGTGGGGTTTTCAACGGAGTCACCTAGTGCAG | 8490 fluorescence intensity (a.u.) |
| CCCTCTTCTCCTTTGCTTGGTCTCGTTTCGTCGCTGTCGTCGGAGTCACCTAGTGCAG | 8260 fluorescence intensity (a.u.) |
| ACACCATTGACTTTTTAATATGTGTTTGACCATTCGTCTTCGGAGTCACCTAGTGCAG | 19200 fluorescence intensity (a.u.) |
| AGGTAATCATATTGTTGTTATTCGTGGATGGGGTGGGCTCCGGAGTCACCTAGTGCAG | 16400 fluorescence intensity (a.u.) |
| GGACTCCTGATTTCTACTCTATTCCTATTCCACTAGCTTACGGAGTCACCTAGTGCAG | 14400 fluorescence intensity (a.u.) |
| GGTGTTAGCTTTAGGTTTTGGTGTTTGGTTGGGTAATTTTCGGAGTCACCTAGTGCAG | 17300 fluorescence intensity (a.u.) |
| TAGTCAAACGTTGAAAAAAAAAGTCAACGGCGTCACACATCGGAGTCACCTAGTGCAG | 20900 fluorescence intensity (a.u.) |
| AGGCAACACATACAATGTATCACCTCTAACACACAAATACCGGAGTCACCTAGTGCAG | 8410 fluorescence intensity (a.u.) |
| GGACGGAGGGGCGGGGTGCGACGCGGACGGCGGCGGCGGGCGGAGTCACCTAGTGCAG | 13500 fluorescence intensity (a.u.) |
| TTGGGTGGGATTTAAACAGGGTATTAGTGGATAATGATGTCGGAGTCACCTAGTGCAG | 9570 fluorescence intensity (a.u.) |
| GATGAGTCCTCACCTGAGTTTCTTCCGTCCATGGCGGCCGCGGAGTCACCTAGTGCAG | 10500 fluorescence intensity (a.u.) |
| CGGTGGGGAGGCCGGGAGGGAGGAGGAGAGAAGAGGAGTGCGGAGTCACCTAGTGCAG | 9450 fluorescence intensity (a.u.) |
| AGGGACAGGGTTGGTGAAGTGGCTTCCATGCGGCGGCCACCGGAGTCACCTAGTGCAG | 8150 fluorescence intensity (a.u.) |
| CTCTCTCTCTCTCTCTCTCTCTCTCTCTTCGCCGCGCGGCCGGAGTCACCTAGTGCAG | 18300 fluorescence intensity (a.u.) |
| CCGCCGCTACTCTCCATCATTTCAGTTTTCTCTCGAGTCACGGAGTCACCTAGTGCAG | 10200 fluorescence intensity (a.u.) |
| GCTGCCCCTTGTACTTACTTCTATCATCTTTCTTCCCACACGGAGTCACCTAGTGCAG | 8880 fluorescence intensity (a.u.) |
| ATCACCGTCCCCGCTGCCGCCACCCGCCACTGCCGCAGCGCGGAGTCACCTAGTGCAG | 10800 fluorescence intensity (a.u.) |
